Source: PubChem BioAssay (The Scripps Research Institute Molecular Screening Center)
PAFAH2 inh – inhibitors of human PAFAH2; Q99487; recombinant PAFAH2, FP-rhodamine activity probe, fluorescence polarization; inhibition, % at 3.39 µM; hit rate 0.99% among 340,000; AID 492956;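 active means inhibition above the mean over all tested compounds plus 3 SD, cut at about 30% in these data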;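 further: inhibitors block probe labeling of enzyme so polarization drops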
Fam108B counter – Fam108B inhibition, counter-screen for RBBP9 inhibitors; recombinant Fam108B, FP-Rh probe fluorescence polarization; inhibition, % at 9.51 µM; hit rate 0.33% among 300,000;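 active means inhibition above the screen mean inhibition plus 3 SD, computed separately per campaign, cut at about 18% in these data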;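 further: inhibitors lower polarization as less probe binds the enzyme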
PAFAH1B3 inh – inhibitors of human PAFAH1B3 | Q15102 | recombinant PAFAH1B3, FP-rhodamine probe, fluorescence polarization | inhibition, % at 3.39 µM | hit rate 0.28% among 340,000;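 active means inhibition above the screen-wide average of all tested compounds plus 3 SD, cut at about 25% in these data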
Target sequence (Q15102 whole entry, looked up): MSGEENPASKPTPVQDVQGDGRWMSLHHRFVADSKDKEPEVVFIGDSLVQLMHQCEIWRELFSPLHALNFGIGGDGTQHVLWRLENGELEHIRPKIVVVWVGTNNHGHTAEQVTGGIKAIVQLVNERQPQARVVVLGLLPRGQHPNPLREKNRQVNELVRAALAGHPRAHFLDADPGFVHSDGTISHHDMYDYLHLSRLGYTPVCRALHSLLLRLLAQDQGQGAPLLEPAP
PAFAH1B2 FP inh – blocks human PAF acetylhydrolase 1b catalytic subunit 2. P68402. recombinant PAFAH1B2, FP-rhodamine activity probe, fluorescence polarization. inhibition, % at 3.39 µM. hit rate 1.2% among 340,000. AID 492953;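 active means inhibition above the mean of all tested compounds plus 3 SD, cut at about 24% in these data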
pPAFAH FP inh – pPAFAH (human) enzyme inhibition; hit rate 1.5% among 330,000; recombinant pPAFAH, FP-rhodamine probe fluorescence polarization; Q13093; AID 463082; inhibition, % at 3.39 µM;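 active means inhibition above the mean inhibition across the screen plus 3 SD, cut at about 25% in these data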;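 further: inhibitors block binding of the rhodamine activity-based probe so polarization drops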
Target sequence (Q13093 whole entry, looked up): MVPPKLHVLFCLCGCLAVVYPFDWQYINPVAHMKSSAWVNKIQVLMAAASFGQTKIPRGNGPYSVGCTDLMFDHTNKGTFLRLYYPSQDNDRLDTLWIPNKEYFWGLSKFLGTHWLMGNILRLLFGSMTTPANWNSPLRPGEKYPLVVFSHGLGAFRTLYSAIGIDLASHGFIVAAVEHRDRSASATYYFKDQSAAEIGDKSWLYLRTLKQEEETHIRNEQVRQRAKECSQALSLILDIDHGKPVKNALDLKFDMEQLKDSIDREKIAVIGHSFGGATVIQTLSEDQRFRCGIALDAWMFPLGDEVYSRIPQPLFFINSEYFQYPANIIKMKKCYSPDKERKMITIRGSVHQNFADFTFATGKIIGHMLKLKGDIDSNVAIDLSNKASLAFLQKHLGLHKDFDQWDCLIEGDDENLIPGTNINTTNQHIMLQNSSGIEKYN
PME-1 primary – PME-1 (human) inhibition. Q9Y570. recombinant PME-1, FP-Rh probe fluorescence polarization. inhibition, % at 5.9 µM. hit rate 0.53% among 320,000. AID 2130;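 active means inhibition above the campaign mean of all compounds plus 3 SD, cut at about 26% in these data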;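 further: competitive labeling of PME-1 active site by serine hydrolase directed probe; inhibitors block probe labeling so polarization falls and inhibition rises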
PAFAH2 confirm – confirmation of human PAFAH2 inhibitors. shares compounds with PAFAH2 inh. recombinant PAFAH2, FP-rhodamine activity probe, fluorescence polarization. inhibition, % at 3.39 µM. hit rate 65% among 2,300. AID 493030;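 active means mean inhibition over three repeats above a set limit taken from the earlier primary screen, cut at about 30% in these data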;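 further: inhibitor blocks binding of rhodamine activity probe so polarization falls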
Large screens that a line does not name were inactive (follow-up assays come after a bar, where shown). Most compounds without a hit are left out; they make up all but 2.9% or so of the library.

O=[N+]([O-])c1ccc(C=Nc2cccc3ccccc23)s1	PAFAH2 inh 66 | PAFAH2 confirm inactive
Cc1ccc(NC(=O)COC(=O)Cc2c[nH]c3ccccc23)cc1F	none (no result: Fam108B counter, pPAFAH FP inh, PME-1 primary)
COc1cc2c(C(F)(F)F)c(-c3ccsc3)oc(=O)c2cc1OC	PAFAH2 inh 59 (no result: Fam108B counter, PME-1 primary) | PAFAH2 confirm 39
Nc1ccc(C(=O)OCc2nc3c(ccc4ccccc43)[nH]2)cc1	PAFAH2 inh 80 | PAFAH2 confirm 82
CCS(=O)c1ccccc1C(=O)OCC(=O)Nc1cccc(S(=O)(=O)N2CCCCC2)c1 (stereo not given)	PAFAH2 inh 59 (no result: Fam108B counter) | PAFAH2 confirm 53
CCOC(=O)c1c(C)[nH]c(C(=O)OCC(=O)NC2(C#N)CCCCC2)c1C	PAFAH2 inh 57.1 | PAFAH2 confirm 52.2
COc1ccc(C(=O)OCC(=O)NCC2CCCO2)c(F)c1 (stereo not given)	PAFAH2 inh 37.9 (no result: Fam108B counter) | PAFAH2 confirm 33.6
Cc1cc(C(=O)OCC(=O)NC2(C#N)CCCCC2)c(C)o1	PAFAH2 inh 75.2 (no result: Fam108B counter) | PAFAH2 confirm 75.3
COc1ccc(C(=O)OCC(=O)NCC2CCCCC2)c(OC)c1	PAFAH2 inh 66 (no result: Fam108B counter, pPAFAH FP inh, PME-1 primary) | PAFAH2 confirm 57
N#CCCN(C(=O)COC(=O)C1=COCCO1)c1ccc(F)cc1	none
Cc1ccc(NC(=O)C2C(c3ccccc3)C2(Cl)Cl)c(C)c1 (stereo not given)	none
COc1cc([N+](=O)[O-])cc(/C=N/NC(=O)c2cc(C)nc3ccccc23)c1O	none
CCOC(=O)N1CCN(C(=O)CN2C(=O)CC(C)(C)S(=O)(=O)c3ccccc32)CC1	none
O=C(Nc1ccccc1Cl)c1cc(S(=O)(=O)N2CCCCC2)ccc1N1CCOCC1	none
COc1ccc(NC(=O)CCSc2ccc(F)cc2)cc1	none
CNC(=O)COC(=O)c1ccc(OCC(=O)Nc2ccccc2OC)c(OC)c1	none
COCCNC(=O)COC(=O)c1ccc(OCC(=O)Nc2ccccc2OC)c(OC)c1	PAFAH2 inh 32.2 | PAFAH2 confirm inactive
COc1ccc(NC(=O)N2CCCCCC2)cc1OC	none
O=C(Oc1cc(=O)oc2c1c(=O)n1c3c(cccc23)CC1)c1ccccc1	none
CCOC(=O)C1=C(C)NC(=O)NC1c1ccc(N(CC)CC)cc1 (stereo not given)	none
Cc1ccc(C(=O)O/N=C2\CCCc3ccccc32)cc1	PAFAH2 inh 42 | PAFAH2 confirm 40
O=[N+]([O-])c1nn(-c2ccc3c(c2)OCCO3)n(O)c1=NC1CCN(Cc2ccccc2)CC1	none
COc1ccc(C(=O)OCN2C(=O)c3ccccc3C2=O)cc1	PAFAH2 inh 36.8 | PAFAH2 confirm inactive
O=C(COC(=O)c1cccs1)NCC1CCCO1 (stereo not given)	PAFAH2 inh 35.4 | PAFAH2 confirm inactive
CNS(=O)(=O)c1ccc(C)c(S(=O)(=O)NC)c1	none
Oc1[nH]c2ccccc2c1N=Nc1c(F)c(F)c(C(F)(F)F)c(F)c1F	none
COc1cccc(/C=C/C(=O)OCC(=O)NCC2CCCCC2)c1OC	PAFAH2 inh 80 (no result: Fam108B counter) | PAFAH2 confirm 79
N#Cc1ccccc1NC(=O)COC(=O)c1c[nH]c2ccccc12	PAFAH2 inh 68.7 (no result: Fam108B counter, pPAFAH FP inh, PME-1 primary) | PAFAH2 confirm 66.7
CC(C)CNC(=O)COC(=O)c1n[nH]c2ccccc12	PAFAH2 inh 56 | PAFAH2 confirm 39
O=C(O)CCCN1C(=O)/C(=C/c2ccc(-c3nc4ccccc4s3)o2)SC1=S	PAFAH2 inh 50 | PAFAH2 confirm 51
O=C(COC(=O)c1c[nH]c2ccccc12)NC1CCCC1	PAFAH2 inh 71.9 (no result: Fam108B counter) | PAFAH2 confirm 68.4
CC(=O)c1ccc(NC(=O)COC(=O)c2c[nH]c3ccccc23)cc1	PAFAH2 inh 44.7 (no result: Fam108B counter) | PAFAH2 confirm inactive
CCCSC1=N/C(=C\c2ccsc2)C(=O)S1	none
O=C(COC(=O)/C=C/c1cccc(F)c1)NC1CC1	PAFAH2 inh 34 (no result: Fam108B counter, PME-1 primary) | PAFAH2 confirm inactive
Cc1nc2nc(SCc3ccccc3)[nH]n2c(=O)c1C	none (no result: Fam108B counter, pPAFAH FP inh, PME-1 primary)
CSc1ncccc1C(=O)OCC(=O)NC1CCCC1	none (no result: Fam108B counter)
Nc1cc(Cl)ccc1C(=O)OCC(=O)NC1CCCCCCC1	PAFAH2 inh 47.4 (no result: Fam108B counter) | PAFAH2 confirm 41.5
CCOc1ccc(C(=O)OCC(=O)NC(C)C)cc1	PAFAH2 inh 55.4 | PAFAH2 confirm 42.8
COc1ccccc1NC(=O)COC(=O)/C=C/c1cccs1	PAFAH2 inh 31.1 (no result: Fam108B counter, PME-1 primary) | PAFAH2 confirm inactive
O=c1oc2ccc(Br)cc2cc1S(=O)(=O)c1ccc(F)cc1	PAFAH2 inh 79.8 | PAFAH2 confirm 62.9
COc1ccc(CCNC(=O)COC(=O)/C=C/c2cccc(F)c2)cc1	none (no result: Fam108B counter, PME-1 primary)
Cc1ccc(NS(=O)(=O)c2ccc3c(c2)oc(=O)n3C)cc1C	none
O=C(COC(=O)c1ccc(F)cc1)NCC1CCCCC1	PAFAH2 inh 77 (no result: Fam108B counter, PME-1 primary) | PAFAH2 confirm 60
C=CCNC(=O)COC(=O)c1ccc(C)c(NC(=O)c2ccco2)c1	PAFAH2 inh 36 | PAFAH2 confirm 30
CCOC(=O)c1c(-c2ccc(C)o2)csc1NC(=O)CN1CCCCC1	none
NC(=O)c1cccc(N=Cc2cc(Cl)cc(Cl)c2O)c1	none (no result: Fam108B counter, pPAFAH FP inh, PME-1 primary)
COc1cc(NC(=O)COC(=O)C=C(C)C)c(C)cc1[N+](=O)[O-]	PAFAH2 inh 61 | PAFAH2 confirm inactive
COC(=O)c1cc(C(=O)Nc2nnc(CC(C)(C)C)s2)cc([N+](=O)[O-])c1	none
CCOc1ncccc1C(=O)OCC(=O)NCc1cccs1	PAFAH2 inh 39.5 (no result: Fam108B counter, PME-1 primary) | PAFAH2 confirm inactive
CC(C)(C)N1C(=O)c2ccc(C(=O)O)cc2C1=O	none
O=C(Nc1ccc(O)c(-c2nc3ccccc3s2)c1)c1cccs1	none
CCOC(=O)C1CCCC12Nc1cccc3cccc(c13)N2 (stereo not given)	none (no result: Fam108B counter, pPAFAH FP inh, PME-1 primary)
COc1ccc2[nH]c(C(=O)O)c(NS(=O)(=O)c3ccc(C)c(C)c3)c2c1	none
O=C1OC(Nc2ccc(Cl)cn2)c2ccccc21 (stereo not given)	none
NC(=O)Nc1ccc(C(=O)OCC(=O)c2c[nH]c3ccccc23)cc1	PAFAH2 inh 35.7 (no result: Fam108B counter, PME-1 primary) | PAFAH2 confirm inactive
O=c1oc(-c2ccccc2NS(=O)(=O)c2ccc3ccccc3c2)nc2ccccc12	PAFAH2 inh 36.4 | PAFAH2 confirm 40.0
Cc1ccc(C(=O)OCC(=O)NC2CCCCC2)o1	PAFAH2 inh 68.2 | PAFAH2 confirm 46.1
O=C(Cc1cccc(C(F)(F)F)c1)NCc1ccc(Cl)cc1	none
O=C(COC(=O)/C=C/c1ccccc1Cl)NCC1CCCO1 (stereo not given)	none (no result: Fam108B counter, PME-1 primary)
